Assay outcomes from PubChem BioAssay.
Tau fluor cs = counter-screen for tau fibril formation inhibitors; tau K18 P301L Alexa594 fluorescence, heparin fibrillization; Potency, µM (highest dose often 57.7 µM); 0.93% of 280,000 active; also: nearly all actives have a fitted effect of over 55% in size
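Human tau K18 P301L (15 uM unlabeled, 0.24 uM Alexa 594-labeled) in 100 mM sodium acetate pH 7 with 20 uM heparin, 6 hr at 37 C. ThT 30 uM added, 1 hr ambient; Alexa 594 FP and total fluorescence read at 555/632 nm.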
Tau fibril FP = tau fibrillization inhibition (FP); 0.39% of 280,000 active; K18 P301L tau heparin fibrillization, Alexa594 FP, 6 h; Potency, µM (doses to about 57.7 µM), usual class: inhibitors; P10636; AID 1468; also: nearly all actives have a fitted effect of over 55% in size
Target sequence (P10636 561-689 P618L limits assumed): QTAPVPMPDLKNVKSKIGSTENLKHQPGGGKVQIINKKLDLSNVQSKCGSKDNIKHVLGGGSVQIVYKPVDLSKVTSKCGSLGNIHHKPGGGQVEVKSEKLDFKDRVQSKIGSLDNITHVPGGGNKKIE
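Heparin (20 uM) drove fibril formation of recombinant tau K18 P301L, 15 uM unlabeled with 0.24 uM Alexa 594 label, for 6 hr at 37 C in 100 mM sodium acetate pH 7. Fluorescence polarization (555/632 nm) read 1 hr after 30 uM ThT.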
Sfp inh = inhibitors of Bacillus subtilis Sfp phosphopantetheinyl transferase; Biochemical Sfp PPTase activity, qHTS; Potency, µM, hits mostly inhibitors; 3.5% of 310,000 active;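 also: the enzyme is Sfp with the accession as filed and its product quenches rhodamine fluorescence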
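Fluorescence-quenching assay: 15 nM Sfp-PPTase preincubated 15 min at room temperature with compound, then 5 uM rhodamine-CoA and 12.5 uM BHQ-2-labelled YbbR peptide added. Fluorescence (ex 525/em 598 nm) read at start and after 30 min; difference gives rate.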
FBPA coupling cs = coupling enzyme interference in Giardia aldolase counter-screen; coupling enzyme system counterscreen, AmpLite Red fluorescence; activity change, negative = inhibition, % at 58.2 µM, hits read low; 0.67% of 290,000 active; AID 2472; in the data active = activity change below about -30%
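Counterscreen of the coupled detection system alone, without aldolase: glyceraldehyde-3-phosphate coupling enzymes plus AmpLite Red readout. Compounds at 57.5 uM final, 10 min RT preincubation, 20 min RT reaction, fluorescence 525/598 nm.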
Tau fibril ThT = inhibitors of human tau fibril formation, thioflavin T binding; 2.1% of 270,000 active; P10636; recombinant tau K18 P301L, heparin-induced fibrillization, ThT fluorescence; Potency, µM (highest dose often 57.4 µM), most hits filed as inhibitors; also: nearly all actives have a fitted effect of over 55% in size
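ThT emission at 510 nm, taken 1 hr after adding 30 uM dye, quantifies aggregates formed when 20 uM heparin acts on human tau K18 P301L for 6 hr at 37 C.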
A number is an active result; - = inactive; ? = inconclusive; . = no result shown; ! = not active in a repeat; [ ] = another dose, or the depositor's remark. A selection: hits, their analogues and other compounds. The true share with any hit is near 5.2%. Unless noted, calls follow the shape of the dose curve; as a rule, active = well fitted curve in the direction sought with a large enough effect; inconclusive = small, poorly fitted or top-dose-only effect, or another doubt; inactive = no such curve, though single readings can be large; an effect the other way counts as inactive or inconclusive.

SMILES | Tau fluor cs | Tau fibril FP | Sfp inh | FBPA coupling cs | Tau fibril ThT
O=C1c2ccccc2C(Nc2ccc(F)c(Cl)c2)N1Cc1ccco1 (stereo not drawn) | - | - | 32µM | - | ?
CCCn1c(NCc2ccccn2)nc2ccccc21 | - | - | ? | - | -
CCCOC(=O)N[C@@H]1C(=O)N2C(C(=O)OCCC)=C(C)CS[C@H]12 | . | . | ? | - | .
[O][C@H]1[C@@H](O)[C@@H](CO)O[C@@H](O[C@@H]2[C@@H]3OC[C@H]2O[C@H](O[C@@H]2[C@@H](O)[C@H](C[C@@H]4[C@@H]5OC[C@H]4O[CH][C@@H]5O)O[C@H](CO)[C@@H]2OS(=O)(=O)O)[C@@H]3OS(=O)(=O)O)[C@@H]1O | - | - | - | - | -
O=C(NCCCc1nc2ccccc2n1Cc1ccc(Cl)cc1)c1ccco1 | - | - | . | . | -
COc1ccccc1-c1cc2nc(C)c(CCC(=O)NCCc3ccc(SC)cc3)c(C)n2n1 | - | - | . | . | -
CCOC(=O)c1ccc(NC(=O)c2c(NCc3sccc3C)sc3c2CCCCC3)cc1 | - | - | . | . | 32µM
CC(C(=O)O)N1C(=O)/C(=C/c2cccn2C)SC1=S (stereo not drawn) | - | - | 56µM | - | 18µM
Clc1ccccc1N1CCN(c2ncnc3c2c(-c2ccccc2)cn3-c2ccccc2)CC1 | - | - | . | . | -
CN1CC=C2C(C#N)=C(N)C(C#N)(C#N)C(c3ccsc3)C2C1 (stereo not drawn) | - | ? | - | - | 16µM
CSC1=NS(=O)(=O)c2c(C)nn(C)c2S1 | - | ? | 6.3µM | - | 16µM
O=C(Nc1ccc(N2CCCC2)cc1)C(Cl)c1ccccc1 (stereo not drawn) | ? | 32µM | 45µM | - | 25µM
Cc1cnc(C(=O)Nc2cccc3ncccc23)cn1 | - | - | - | - | -
O=C(O)CN(CC(=O)O)Cc1cc2c(-c3ccccc3C(=O)O)c3cc(CN(CC(=O)O)CC(=O)O)c(=O)cc-3oc2cc1O | - | 22µM | 56µM | - | ?
CC(/C=C/c1ccco1)=N/NC(=O)c1ccc(C)nc1 | - | - | - | - | .
CCOC(=O)CCc1c(C)nc(SCC(=O)O)c(C#N)c1C | - | - | 79.4µM | - | -
O=C1CC(=O)c2c1cccc2[N+](=O)[O-] | 5.6µM[quencher] | ? | 79µM | - | .
Cc1[nH]c2ccccc2c1CCN(Cc1cccnc1)C(=S)Nc1cccc(F)c1 | ? | ? | - | - | -
COCCNC(=O)Cn1cc(C(=S)N2CCOCC2)c2ccccc21 | - | - | 32µM | - | -
Nc1ncn([C@H]2O[C@@H](CO)[C@@H](O)[C@@H]2O)c(=O)n1 | . | . | - | - | .
CCOc1cc(-c2nc3ccccc3s2)ccc1O | 20µM[quencher] | - | - | - | ?
Cc1cc2nc3c(=O)[nH]c(=O)nc-3n(C)c2cc1C=O | - | ? | - | -38 | ?
O=C(c1nnsc1S(=O)c1ccc(Cl)cc1)N1CCOCC1 (stereo not drawn) | - | ? | 56.2µM | - | ?
COc1ccc2[nH]c3c(NCCC4=CCCCC4)ncnc3c2c1 | 7.9µM[quencher] | ? | - | - | ?
O=c1[nH]c2cc3c(cc2cc1CN(Cc1ccccc1)Cc1nnnn1Cc1ccco1)OCCO3 | - | - | 11.2µM | - | ?
SMILES | Tau fluor cs | Tau fibril FP | Sfp inh | FBPA coupling cs | Tau fibril ThT
COCCCNS(=O)(=O)c1ccc2[nH]c3c(c2c1)CCCCC3 | . | . | - | - | .
CCC(=O)Nc1ccc(SC#N)cc1C | - | ? | - | - | 8.91µM
N#Cc1cccc(NC(=O)Nc2cccs2)c1 | ? | - | ? | - | -
CCOC(=O)c1ccc(NC(=O)c2cc(C)nc3ccccc23)cc1 | . | . | - | - | .
C#CCOCCOCCOCCNc1nc(N2CCN(C(=O)[C@H](Cc3ccc(O)cc3)n3cc([C@@H](N)C(C)CC)nn3)CC2)nc(N2CCN(C(=O)[C@H](Cc3cc4ccccc4[nH]3)n3cc([C@@H](N)CC(C)C)nn3)CC2)n1 (stereo partly drawn) | - | - | 50.1µM | - | ?
COc1cc(-c2nc(=S)[nH][nH]2)cc(OC)c1OC | - | - | 50.1µM | - | -
CO[C@@H]1COC(=O)C/C=C\[C@@H](C)[C@H](OC)COC(=O)[C@H](COCc2ccccc2)NC(=O)C/C=C\[C@H]1C | -[11.6 µM] | ? | - | - | -[11.5 µM]
COC(=O)C1=C(C)N(Cc2ccc(OC)cc2)C(=O)/C1=C\c1ccco1 | ? | - | - | - | 25.1µM
COc1ccc(N2C(=O)c3ccccc3NC2c2ccc(OC)c(COc3ccccn3)c2)cc1 (stereo not drawn) | - | - | - | - | -
O=C(O)CC(CC(=O)Nc1nncs1)c1ccccc1 (stereo not drawn) | - | - | - | - | -
Cc1ccc2[nH]c(=O)c(C(c3nnnn3CC3CCCO3)N3CCOCC3)cc2c1 (stereo not drawn) | - | - | - | - | -
CCOC(=O)c1ccc(Oc2cn[nH]c2-c2ccc(OCC(=O)NN)cc2O)cc1 | . | . | - | - | .
O=C(NC1CCSc2ccccc21)c1ccc(F)c(S(=O)(=O)N2CCOCC2)c1 (stereo not drawn) | . | . | 50µM | . | .
CN(C)c1ccc(/C=N/NC(=O)c2ccccc2O)o1 | - | - | 15.8µM | - | ?
O=C(Cn1nc(C(F)(F)F)c2c1CCC2)Nc1ccc(Cl)cc1 | ? | ? | . | . | -
Cc1ccccc1-c1nc2c3c(-c4ccccc4)c(-c4ccccc4)oc3ncn2n1 | - | - | . | . | -
Cc1ccc(C)n1-c1cccc(N)c1 | ? | - | - | - | 16µM
CC(=O)C1C(=O)c2c(cccc2[N+](=O)[O-])C1=Nc1cccc(Cl)c1 (stereo not drawn) | ? | - | 56µM | - | ?
Cc1cnc(CNc2ncncc2-c2ccoc2)cn1 | . | . | - | - | .
COc1cc(C)c(CC/C(C)=C/C=C/C(C)=O)c(C)c1C | - | - | ? | - | ?
Cc1ccc(Nc2nc(C3CC3)cs2)cc1 | ? | - | 44.7µM | - | ?
COC(=O)c1c(NC(=O)c2c(-c3ccccc3Cl)noc2C)sc2c1CCC2 | - | - | 28.2µM | - | -
Cc1ccc(N(CC2=NCCN2)c2cccc(O)c2)cc1 | - | - | 79µM! | - | ?
Cc1ccc(CNS(=O)(=O)c2ccc3[nH]c4c(c3c2)CCCC4)cc1 | ? | ? | . | . | -
COC(=O)c1c(NC(=O)CN2CCN(C(=O)c3ccco3)CC2)c2c(C)cccc2n1C | - | - | 20µM | - | -
N#CC1=C(S)N(c2ccccc2)C(c2ccc(-c3ccc(Cl)c(Cl)c3)o2)NC1=O (stereo not drawn) | - | 25µM | 35µM | - | 16µM
CCN(CC)S(=O)(=O)c1ccc2c(c1)c(=O)c(C(=O)NCc1ccc(Cl)cc1)cn2C | ? | - | . | . | -
Cc1ccc(CNC(=O)CN2C(=O)C3CCCCN3c3ccc(C(=O)N4CCCC4)cc32)cc1 (stereo not drawn) | - | - | . | . | -
